According to the GenesisPotency data set:
Hit rate of the full screen: of about 65,000 compounds, about 45 (0.07%) were called active. Calls come from the whole dose curve. The full list was thinned out, with actives kept by preference.

Tested on: T1, 
T1 sequence (whole entry): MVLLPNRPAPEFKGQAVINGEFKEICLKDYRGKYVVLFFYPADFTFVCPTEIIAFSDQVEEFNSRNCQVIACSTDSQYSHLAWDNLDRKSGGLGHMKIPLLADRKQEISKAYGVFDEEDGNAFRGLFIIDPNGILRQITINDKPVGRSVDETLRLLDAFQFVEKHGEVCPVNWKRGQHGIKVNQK
Assay: Schistosoma Mansoni Peroxiredoxins (Prx2)

Row | SMILES | outcome
1 | CC(=O)Oc1cc(OC(C)=O)c2c(C)cc(=O)oc2c1 | active
2 | CN(C)c1oc(-c2ccccc2Cl)nc1C#N | active
3 | COC(=O)Cc1c(C)c2ccc(OC(=O)c3ccco3)cc2oc1=O | active
4 | O=C1c2ccccc2C(=O)N1CCCCn1c(=O)oc2ccccc21 | inactive
5 | CCc1nc(OCCN(CC)CC)c2oc3ccccc3c2n1.Cl | inactive
6 | Cc1cc(C)c2cc(CN(CC3CCCO3)S(=O)(=O)c3ccc4c(c3)OCCO4)c(=O)[nH]c2c1 (stereo not given) | active
7 | CCC(=O)Oc1ccc2c(C)c(Cl)c(=O)oc2c1 | active
8 | COc1ccc(S(=O)(=O)N(Cc2cc3ccc(OC)cc3[nH]c2=O)CC2COCCO2)cc1 (stereo not given) | active
9 | c1ccc(Cc2nn3c(C4COc5ccccc5O4)nnc3s2)cc1 (stereo not given) | inactive
10 | O=C(/N=C1\NC(=O)C(F)(C(F)(F)F)S1)NC1CCCCC1 (stereo not given) | active
